Data from PubChem BioAssay (Tox21).
Records with an inconclusive call do not appear. Active and inactive are the calls of the source. Unless noted, calls come from the whole dose curve; as a rule, active = well fitted curve in the direction sought with a large enough effect in the repeat runs; inconclusive = weak or mixed curves; inactive = no such curve, though single readings can be large; an effect the other way counts as inactive or inconclusive.

How the values were obtained:
[1] = qHTS assay to identify small molecule antagonists of the androgen receptor (AR) signaling pathway using the MDA cell line in the presence of 0.5 nM R1881 - cell viability counter screen (AID 1259242); note: nearly all actives have a fitted effect of over 45% in size; note: potency is the fitted concentration of half-maximal effect; for viability change, negative = cytotoxic: % is set by controls: 0 for no effect and ±100 for the full control effect
Outline: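 Cells seeded at 3,000/well and allowed 5 hr at 37C, 0% CO2 before compound transfer and R1881 (0.5 nM final) addition; 16 hr later, live-cell protease fluorescence indicated cytotoxicity.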

[2] = target: Androgen receptor (Homo sapiens) (UniProt P10275); assay: qHTS assay to identify small molecule antagonists of the androgen receptor (AR) signaling pathway using the MDA cell line in the presence of 0.5 nM R1881 (AID 1259243); note: nearly all actives have a fitted effect of over 50% in size; note: potency is the fitted concentration of half-maximal effect
Outline: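 Luminescence from an AR/GR-responsive MMTV-luciferase construct in MDA-kb2 breast carcinoma cells, read 30 min after ONE-Glo, following 16 hr co-treatment with compounds and 0.5 nM R1881.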

[3] = qHTS assay to identify small molecule HDAC inhibitors (AID 1259364);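 note: wild-type HCT-116 cells with endogenous class I/II HDAC activity; top concentration of the series differs between compounds; % is set by controls: 0 for no effect and ±100 for the full control effect; nearly all actives have a fitted effect of over 45% in size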
Outline: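 HCT-116 wt cells, 1,500/well, overnight attach. Compounds (DMSO) 2 h, 37 °C. HDAC-Glo I/II, 30 min RT. Luminescence.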

[4] = qHTS assay to identify small molecule HDAC inhibitors - cell viability counter screen (AID 1259365); note: nearly all actives have a fitted effect of over 50% in size; note: potency is the fitted concentration of half-maximal effect
Outline: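 HCT-116 (wild type), 1,500 cells/well, overnight 37C/5% CO2; compound in DMSO 2hr; CellTiter-Glo 30min RT; luminescence read.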

[5] = qHTS assay to identify small molecule agonists of the sonic hedgehog signaling (Shh) pathway - cell viability counter screen (AID 1259366); note: nearly all actives have a fitted effect of over 50% in size; note: potency is the fitted concentration of half-maximal effect
Outline: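 CellTiter-Fluor fluorescence read-out, 1 hr at 37C, added after 23hr compound exposure. Cells: 3T3 Gli1-Luc, an NIH/3T3 clone with stably integrated Gli1-Luc reporter, plated 4hr before compound.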

[6] = qHTS assay to identify small molecule antagonists of the sonic hedgehog signaling (Shh) pathway - cell viability counter screen (AID 1259367); note: nearly all actives have a fitted effect of over 55% in size; note: potency is the fitted concentration of half-maximal effect
Outline: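 Conditioned medium drove Shh signaling in 3T3 Gli1-Luc cells exposed to compounds at 37C and 5% CO2. Viability was determined from CellTiter-Fluor fluorescence, with reagent incubated 1 hr after 23 hr of treatment.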

[7] = qHTS assay to identify small molecule agonists of the sonic hedgehog signaling (Shh) pathway (AID 1259368; calls by dose curve;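 note: NIH/3T3-derived 3T3Gli1-Luc cells carrying a stable Gli1-driven firefly luciferase reporter; series mostly up to about 92 µM; % is set by controls: 0 for no effect and ±100 for the full control effect; nearly all actives have a fitted effect of over 15% in size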)
Outline: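 Following a 24 hr incubation with DMSO-dissolved compounds at 37 C, 5% CO2, Gli1-Luc NIH/3T3-derived cells received luciferase reagent for 30 min at room temperature prior to luminescence measurement.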

[8] = qHTS assay to identify small molecule agonists of the estrogen receptor beta (ER-beta) signaling pathway - cell viability counter screen (AID 1259380); note: nearly all actives have a fitted effect of over 30% in size; note: potency is the fitted concentration of half-maximal effect
Outline: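 Compounds dissolved in DMSO were pin-transferred onto ER-beta-UAS-bla HEK293T cells that had settled 6 hr, and exposure ran 16 hr at 37C. Following the reporter read, CellTiter-Glo luminescence after 30 min at room temperature indicated cytotoxicity.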

[9] = target: Androgen receptor (Homo sapiens) (UniProt P10275); assay: qHTS assay to identify small molecule agonists of the androgen receptor (AR) signaling pathway in the presence of an antagonist (AID 1259381; calls by dose curve; note: % is set by controls: 0 for no effect and ±100 for the full control effect; nearly all actives have a fitted effect of over 15% in size)
Outline: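 Plated MDA-kb2 cells (3,000/well) were pre-incubated 5hr, given nilutamide (3.0uM final) or buffer, then dosed with compounds in DMSO at 15 concentrations. Luciferase activity was quantified by luminescence after 16hr at 37C.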

[10] = qHTS assay to identify small molecule antagonists of the estrogen receptor beta (ER-beta) signaling pathway - cell viability counter screen (AID 1259382); note: nearly all actives have a fitted effect of over 55% in size; note: potency is the fitted concentration of half-maximal effect
Outline: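 CellTiter-Glo ATP luminescence measured after the LiveBLAzer read in the same wells; ER-beta-UAS-bla HEK293T cells, 16 hr compound treatment with 1nM 17-beta-estradiol agonist at 37C, 5% CO2.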

[11] = qHTS assay to identify small molecule agonists or antagonists of the thyroid stimulating hormone receptor (TSHR) signaling pathway - wild type cell line counter screen (AID 1259384; calls by dose curve; note: % is set by controls: 0 for no effect and ±100 for the full control effect)
Outline: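 Wild-type HEK293 cells were plated 18 h at 37 C/5% CO2, pin-dosed with compound plus Ro20-1724 medium, held 30 min at room temperature, then given cAMP-d2 and anti-cAMP-cryptate; fluorescence was read after 1 h. Fifteen concentrations, triplicate.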

[12] = target: Thyrotropin receptor (Homo sapiens) (UniProt P16473); assay: qHTS assay to identify small molecule antagonists of the thyroid stimulating hormone receptor (TSHR) signaling pathway (AID 1259385; calls by dose curve; note: nearly all actives have a fitted effect of over 20% in size; note: potency is the fitted concentration of half-maximal effect)
Outline: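 TSHR-HEK293 cells were plated and held 18 h at 37C/5% CO2, then given compound plus Ro20-1724 and stimulated with TSH at 1.5 ng/mL final. After 30 min at room temperature, cAMP was detected with cAMP-d2/anti-cAMP-cryptate (1 h) by fluorescence.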

[13] = target: Estrogen receptor (Homo sapiens) (UniProt P03372); assay: qHTS assay to identify small molecule antagonists of the estrogen receptor alpha (ER-alpha) signaling pathway using the BG1 cell line in the presence of 0.1 nM 17-beta-estradiol (AID 1259244); note: nearly all actives have a fitted effect of over 50% in size; note: potency is the fitted concentration of half-maximal effect
Outline: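 Luciferase signal from VM7Luc4E2 ERE-reporter cells, co-dosed with test compound and 0.1 nM final 17beta-estradiol for 22 h, read with ONE-Glo.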

[14] = target: Estrogen receptor beta (Homo sapiens) (UniProt Q92731); assay: qHTS assay to identify small molecule agonists of the estrogen receptor beta (ER-beta) signaling pathway (AID 1259377; active = well fitted activation curve with a large enough effect in the signal ratio in the repeat runs, not every such curve was filed as active; the % refers to the signal ratio; note: % is set by controls: 0 for no effect and ±100 for the full control effect)
Outline: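 Beta-lactamase reporter readout: fluorescence of LiveBLAzer B/G FRET substrate after 2 h at room temperature, following 16 h compound treatment of ER-beta-UAS-bla HEK293T cells at 37C in 2% charcoal-stripped FBS medium.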

[15] = qHTS assay to identify small molecule agonists of the androgen receptor (AR) signaling pathway in the presence of an antagonist - cell viability counter screen (AID 1259379); note: potency is the fitted concentration of half-maximal effect; nearly all actives have a fitted effect of over 25% in size
Outline: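 Each compound was tested at 15 concentrations on MDA-kb2 cells in the presence of 3.0uM nilutamide. Viability was measured by CellTiter-Fluor fluorescence after a 16 hr incubation at 37C in a CO2-free atmosphere.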

[16] = target: Estrogen receptor (Homo sapiens) (UniProt P03372); assay: qHTS assay to identify small molecule agonists of the estrogen receptor alpha (ER-alpha) signaling pathway in the presence of an antagonist (AID 1259383; calls by dose curve; note: top concentration of the series differs between compounds; % is set by controls: 0 for no effect and ±100 for the full control effect; nearly all actives have a fitted effect of over 15% in size)
Outline: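 Luminescent ERE-luciferase reporter, VM7Luc4E2 cells (endogenous ER-alpha); 10.0nM ICI-182,780 final; 15-point compound titration; 22hr at 37C; ONE-Glo, 30min RT.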

[17] = qHTS assay to identify small molecule phospholipidosis (PLD) inducers (AID 1259344; active = well fitted curve in the direction sought with a large enough effect; an effect the other way counts as inactive or inconclusive; note: % is set by controls: 0 for no effect and ±100 for the full control effect)
Outline: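 After 4 h attachment on collagen I, HepG2 cells were dosed with compound alongside LipidTOX Red, kept 24 h at 37 C, fixed, and imaged for lamellar phospholipid pits.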

[18] = qHTS assay to identify small molecule antagonists of the sonic hedgehog signaling (Shh) pathway (AID 1259369; calls by dose curve; note: nearly all actives have a fitted effect of over 45% in size; note: potency is the fitted concentration of half-maximal effect)
Outline: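 Read-out is luminescence from a firefly luciferase gene controlled by the Gli1 response element, in 3T3Gli1-Luc cells pre-incubated 4hr then exposed to compounds and conditioned medium for 24hr.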

[19] = qHTS assay to identify small molecule antagonists of the estrogen receptor alpha (ER-alpha) signaling pathway using the BG1 cell line in the presence of 0.1 nM 17-beta-estradiol - cell viability counter screen (AID 1259241); note: % is set by controls: 0 for no effect and ±100 for the full control effect; nearly all actives have a fitted effect of over 40% in size
Outline: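 Live-cell protease activity (CellTiter-Fluor fluorescence, 30 min) was read in the same wells after VM7Luc4E2 cells had been exposed to compounds with 0.1 nM 17beta-estradiol for 22 hr at 37C.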

[20] = target: Estrogen receptor beta (Homo sapiens) (UniProt Q92731); assay: qHTS assay to identify small molecule antagonists of the estrogen receptor beta (ER-beta) signaling pathway (AID 1259378; active = well fitted inhibition curve with a large enough effect in the signal ratio in the repeat runs, not every such curve was filed as active; the % refers to the signal ratio; note: potency is the fitted concentration of half-maximal effect)
Outline: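 ER-beta-UAS-bla HEK293T (GripTite) cells in 2% charcoal-stripped FBS medium were preincubated 6 hr at 37C, dosed with compound, then stimulated with 1 nM E2 (final) for 16 hr; beta-lactamase reporter read by B/G FRET fluorescence after 2 hr substrate loading.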

Chain of Estrogen receptor (Homo sapiens) (P03372 whole entry, looked up): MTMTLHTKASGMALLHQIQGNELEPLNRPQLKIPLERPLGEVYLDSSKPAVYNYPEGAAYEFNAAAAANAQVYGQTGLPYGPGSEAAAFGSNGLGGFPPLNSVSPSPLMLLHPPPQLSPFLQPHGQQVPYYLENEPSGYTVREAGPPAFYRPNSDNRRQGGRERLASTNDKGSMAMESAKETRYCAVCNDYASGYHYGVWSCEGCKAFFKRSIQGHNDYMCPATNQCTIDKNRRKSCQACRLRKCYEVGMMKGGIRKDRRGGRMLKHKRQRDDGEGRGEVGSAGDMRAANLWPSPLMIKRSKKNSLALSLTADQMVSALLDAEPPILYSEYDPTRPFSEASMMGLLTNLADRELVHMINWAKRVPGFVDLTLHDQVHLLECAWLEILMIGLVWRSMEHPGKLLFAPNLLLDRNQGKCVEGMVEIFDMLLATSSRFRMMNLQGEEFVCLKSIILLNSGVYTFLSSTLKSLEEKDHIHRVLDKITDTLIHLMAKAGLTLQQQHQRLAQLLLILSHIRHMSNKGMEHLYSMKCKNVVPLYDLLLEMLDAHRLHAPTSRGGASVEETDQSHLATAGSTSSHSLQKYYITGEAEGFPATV
Chain of Androgen receptor (Homo sapiens) (P10275 whole entry, looked up): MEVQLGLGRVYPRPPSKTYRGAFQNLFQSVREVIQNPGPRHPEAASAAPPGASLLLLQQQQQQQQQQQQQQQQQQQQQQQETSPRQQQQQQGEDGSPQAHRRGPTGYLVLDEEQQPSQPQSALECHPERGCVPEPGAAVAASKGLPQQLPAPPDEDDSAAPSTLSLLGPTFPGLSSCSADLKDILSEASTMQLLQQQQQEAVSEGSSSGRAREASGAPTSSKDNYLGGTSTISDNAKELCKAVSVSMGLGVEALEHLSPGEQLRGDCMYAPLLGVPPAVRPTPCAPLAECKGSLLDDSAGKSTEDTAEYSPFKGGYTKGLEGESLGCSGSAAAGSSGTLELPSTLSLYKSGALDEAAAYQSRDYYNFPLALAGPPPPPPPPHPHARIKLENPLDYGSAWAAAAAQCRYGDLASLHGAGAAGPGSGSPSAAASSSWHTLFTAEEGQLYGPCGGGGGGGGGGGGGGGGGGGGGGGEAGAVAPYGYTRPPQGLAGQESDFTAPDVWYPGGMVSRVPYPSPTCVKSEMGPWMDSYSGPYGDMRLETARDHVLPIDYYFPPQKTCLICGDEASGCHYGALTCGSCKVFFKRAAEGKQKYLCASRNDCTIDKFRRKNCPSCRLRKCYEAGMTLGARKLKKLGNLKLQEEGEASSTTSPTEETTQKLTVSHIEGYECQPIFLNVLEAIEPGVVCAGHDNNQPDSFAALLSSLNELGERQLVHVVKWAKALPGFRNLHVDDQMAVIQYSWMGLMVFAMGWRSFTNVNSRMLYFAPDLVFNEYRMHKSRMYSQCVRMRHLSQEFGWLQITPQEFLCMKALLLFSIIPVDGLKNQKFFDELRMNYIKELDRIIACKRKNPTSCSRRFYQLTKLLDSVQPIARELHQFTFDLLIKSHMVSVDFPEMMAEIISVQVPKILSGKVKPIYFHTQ
Chain of Thyrotropin receptor (Homo sapiens) (P16473 whole entry, looked up): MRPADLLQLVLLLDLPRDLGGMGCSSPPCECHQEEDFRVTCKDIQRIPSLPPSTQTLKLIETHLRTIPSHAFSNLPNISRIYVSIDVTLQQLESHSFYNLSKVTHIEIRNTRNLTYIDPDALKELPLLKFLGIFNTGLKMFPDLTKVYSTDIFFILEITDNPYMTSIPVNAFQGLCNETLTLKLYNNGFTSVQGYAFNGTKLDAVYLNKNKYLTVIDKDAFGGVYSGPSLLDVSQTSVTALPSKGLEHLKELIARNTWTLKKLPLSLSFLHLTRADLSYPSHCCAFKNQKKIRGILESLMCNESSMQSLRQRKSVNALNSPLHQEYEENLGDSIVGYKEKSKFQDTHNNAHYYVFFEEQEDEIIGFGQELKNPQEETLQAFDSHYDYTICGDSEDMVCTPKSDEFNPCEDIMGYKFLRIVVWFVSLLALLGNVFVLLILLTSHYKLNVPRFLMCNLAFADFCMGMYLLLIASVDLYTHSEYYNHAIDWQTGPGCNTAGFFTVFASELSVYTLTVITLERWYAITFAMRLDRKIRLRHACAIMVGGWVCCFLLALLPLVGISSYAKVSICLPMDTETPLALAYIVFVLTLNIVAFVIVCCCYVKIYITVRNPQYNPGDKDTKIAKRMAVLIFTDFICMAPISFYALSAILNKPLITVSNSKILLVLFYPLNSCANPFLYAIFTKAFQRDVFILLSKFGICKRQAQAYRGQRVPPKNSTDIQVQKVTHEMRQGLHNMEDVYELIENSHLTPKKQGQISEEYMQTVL
Chain of Estrogen receptor beta (Homo sapiens) (Q92731 whole entry, looked up): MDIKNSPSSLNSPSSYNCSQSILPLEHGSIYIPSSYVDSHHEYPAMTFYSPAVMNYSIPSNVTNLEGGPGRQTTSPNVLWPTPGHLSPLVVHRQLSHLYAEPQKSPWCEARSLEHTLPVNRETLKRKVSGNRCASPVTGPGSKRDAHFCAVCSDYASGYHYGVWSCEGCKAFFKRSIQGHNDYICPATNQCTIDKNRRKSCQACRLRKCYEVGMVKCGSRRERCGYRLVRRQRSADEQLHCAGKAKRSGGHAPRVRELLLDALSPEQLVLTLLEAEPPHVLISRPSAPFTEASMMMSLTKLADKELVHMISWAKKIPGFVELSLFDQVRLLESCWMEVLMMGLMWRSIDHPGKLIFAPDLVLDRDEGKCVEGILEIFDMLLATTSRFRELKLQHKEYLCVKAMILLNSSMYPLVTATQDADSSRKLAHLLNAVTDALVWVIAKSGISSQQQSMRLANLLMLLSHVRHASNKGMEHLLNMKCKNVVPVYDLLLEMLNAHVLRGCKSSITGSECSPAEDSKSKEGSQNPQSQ

O=C(OCC1CO1)C1CCCCC1C(=O)OCC1CO1 (centres undefined)
active: Potency [5] 13.7 µM | Potency [6] 13.7 µM
inactive: Potency [1] | Potency [2] | Potency [3] | Potency [4] | Potency [7] | Potency [8] | Potency [9] | Potency [10] | outcome [11] | Potency [12]

O=C1c2c(O)ccc(Nc3ccc(CCO)cc3)c2C(=O)c2c([N+](=O)[O-])ccc(O)c21
active: Potency [2] 54.5 µM | Potency [15] 43.3 µM | Potency [8] 17.2 µM
inactive: Potency [13] | Potency [3] | Potency [7] | Potency [14] | Potency [9] | Potency [10] | Potency [16]

CS(=O)(=O)CCNCc1ccc(-c2ccc3ncnc(Nc4ccc(OCc5cccc(F)c5)c(Cl)c4)c3c2)o1
inactive: Potency [17] | Potency [4] | Potency [5] | Potency [6] | Potency [7] | Potency [9] | outcome [11]
active: Potency [2] 13.3 µM | Potency [13] 29.8 µM | Potency [8] 13.3 µM | Potency [10] 13.3 µM

OCCN(CCO)c1nc(N2CCCCC2)c2nc(N(CCO)CCO)nc(N3CCCCC3)c2n1
active: Potency [18] 2.11 µM
inactive: Potency [17] | Potency [3] | Potency [4] | Potency [7] | Potency [9] | Potency [10] | Potency [16]

N=C1N=C(N)c2ccccc21
active: Potency [18] 8.63 µM
inactive: Potency [19] | Potency [4] | Potency [7] | Potency [10]

CCC1=C[C@@H]2CN(C1)Cc1c([nH]c3ccccc13)[C@@](C(=O)OC)(c1cc3c(cc1OC)N(C)[C@H]1[C@@](O)(C(=O)OC)[C@H](OC(C)=O)[C@]4(CC)C=CCN5CC[C@]31[C@@H]54)C2
inactive: Potency [1] | Potency [17] | Potency [3] | Potency [4] | Potency [7] | Potency [10] | Potency [16]
active: Potency [13] 21.1 µM | Potency [5] 11.9 µM | Potency [18] 0.0042 µM

NC(=O)N1C(=O)C(C(=O)c2cc(Cl)cs2)c2cc(F)c(Cl)cc21 (centres undefined)
active: Potency [5] 27.3 µM | Potency [6] 27.3 µM | Potency [18] 6.86 µM | Potency [20] 17.2 µM | Potency [15] 7.7 µM | Potency [8] 30.6 µM | Potency [10] 30.6 µM
inactive: Potency [2] | Potency [3] | Potency [4] | Potency [7] | Potency [9] | Potency [16] | outcome [11]

CC1=C(/C=C/C(C)=C/C=C/C(C)=C/C=O)C(C)(C)CCC1
active: Potency [5] 30.5 µM | Potency [6] 60.8 µM | Potency [18] 15.3 µM | Potency [15] 60.8 µM | Potency [8] 24.2 µM | Potency [10] 30.5 µM
inactive: Potency [3] | Potency [7] | outcome [11]

CC[C@@]1(O)C(=O)OCc2c1cc1n(c2=O)Cc2cc3c(CN(C)C)c(O)ccc3nc2-1
active: Potency [13] 1.88 µM | Potency [18] 1.33 µM
inactive: Potency [17] | Potency [3] | Potency [4] | Potency [7] | Potency [8] | Potency [10] | Potency [16] | outcome [11] | Potency [12]

Cc1cc(=O)oc2cc(N(C)C)ccc12
inactive: Potency [4] | Potency [7] | Potency [18] | outcome [11] | Potency [12]

NNc1nc(-c2ccc(N)cc2)cs1
active: Potency [8] 15.4 µM
inactive: Potency [13] | Potency [3] | Potency [4] | Potency [5] | Potency [7] | Potency [14] | Potency [20] | Potency [16] | outcome [11]

Cc1cc(O)c(C(C)(C)C)cc1Sc1cc(C(C)(C)C)c(O)cc1C
active: Potency [1] 43.2 µM | Potency [2] 24.3 µM | Potency [13] 30.6 µM | Potency [4] 61 µM | Potency [5] 19.3 µM | Potency [18] 9.67 µM | Potency [15] 30.6 µM | Potency [8] 19.3 µM | Potency [10] 24.3 µM
inactive: Potency [3] | Potency [7] | Potency [9] | Potency [16] | outcome [11]

O=C(OC[C@H]1O[C@@H](OC(=O)c2cc(O)c(O)c(OC(=O)c3cc(O)c(O)c(O)c3)c2)[C@H](OC(=O)c2cc(O)c(O)c(OC(=O)c3cc(O)c(O)c(O)c3)c2)[C@@H](OC(=O)c2cc(O)c(O)c(OC(=O)c3cc(O)c(O)c(O)c3)c2)[C@@H]1OC(=O)c1cc(O)c(O)c(OC(=O)c2cc(O)c(O)c(O)c2)c1)c1cc(O)c(O)c(OC(=O)c2cc(O)c(O)c(O)c2)c1
inactive: viability change, negative = cytotoxic [1] -18.2% [at 19 µM] | Potency [17] | activity change, negative = inhibition [3] 4.81% [at 19 µM] | activity change, negative = cytotoxicity [4] -4.93% [at 19 µM] | activity change [7] -2.95% [at 18.9 µM, stronger effect = higher value] | activity change, negative = cytotoxicity [10] -6.33% [at 19 µM]
active: Potency [5] 11.7 µM | Potency [6] 6.57 µM | Potency [18] 5.22 µM

CCCCc1oc2ccc(NS(C)(=O)=O)cc2c1C(=O)c1ccc(OCCCN(CCCC)CCCC)cc1
active: Potency [5] 21.1 µM | Potency [6] 26.6 µM | Potency [18] 2.98 µM | Potency [8] 11.9 µM | Potency [10] 10.6 µM | Potency [12] 29.8 µM
inactive: Potency [17] | Potency [3] | Potency [4] | Potency [7] | outcome [11]
